TROY signal inh – inhibitors of TROY-driven NF-kB signaling, primary screen, Q293 LMP1-TROYcd cells, NF-kB luciferase, uHTS; Q293 LMP1-TROYcd NF-kB luciferase reporter, 4 h; inhibition, % at 10 µM; actives 0.98% (n = 360,000);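 active = compounds whose plate-normalised and pattern-corrected inhibition of the luciferase reporter signal at the single screening dose is 50% or more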
TWEAK Fn14 block – inhibitors of TWEAK-Fn14 signaling, primary screen, luciferase reporter cells, uHTS; AID 1159606, 2016; TWEAK-stimulated Fn14 reporter cells, luciferase luminescence, 8 h; actives 2% (n = 360,000); inhibition, % at 10 µM; in the data active = inhibition above about 50%
LGR2 inh – inhibitors of bursicon-induced LGR2 CRE-luciferase signal, primary screen, cell-based, HEK293, CRE-luciferase reporter, bursicon stimulation; Drosophila bursicon receptor LGR2 (rickets); bursicon-stimulated, 4 h; inhibition, % at 9.99 µM; actives 0.35% (n = 380,000); AID 720647, 2013;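 active = drop in luminescence signal, shown as inhibition above about 50% in the replicate tests, limit read from the data, passing the limit was not always enough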;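 also: agonist challenge used bursicon conditioned medium at about half maximal strength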
EWS-Fli block – EWS/Fli-driven NR0B1 reporter inhibitors, primary screen, A673 cells, NR0B1 luciferase, luminescence, MLPCN library; viability-normalised; inhibition, % at 12.6 µM; actives 0.67% (n = 350,000); AID 651661, 2012;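 active = mean inhibition of at least 50% after viability correction, with every replicate also passing that limit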;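 also: firefly luciferase signal divided by Alamar Blue viability fluorescence both relative to DMSO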
EBV LMP1 NFkB – EBV LMP1-driven NF-kappaB luciferase reporter inhibitors, primary screen, cell-based, luminescence, single point; LMP1-induced NF-kappaB luciferase reporter cells; inhibition, % at 12.5 µM; actives 0.69% (n = 350,000); in the data active = inhibition above about 41%
Numbers stand for hits; - = inactive; . = not tested or not shown. Shown are actives, neighbours in structure and some others; about 2.6% of the full set was active somewhere.

SMILES	TROY signal inh	TWEAK Fn14 block	LGR2 inh	EWS-Fli block	EBV LMP1 NFkB
CCCNC(=O)N[C@@H]1C=C[C@H](CC(=O)NC2CCCCC2)O[C@H]1CO	.	.	-	-	.
CCCOC(c1ccccc1)(c1ccc(C(F)(F)F)cc1)C(Oc1nc(C)cc(C)n1)C(=O)O (stereo not drawn)	-	61	-	-	43
Cc1ccc(-c2csc(NC(=O)c3cc([N+](=O)[O-])ccc3N3CCOCC3)n2)cc1	-	-	-	-	-
C[C@@H]1CCCCO[C@@H](CN(C)Cc2ccc3c(c2)OCO3)[C@H](C)CN([C@H](C)CO)C(=O)c2cc(NC(=O)Nc3ccc4c(c3)OCO4)ccc2O1	.	.	-	-	.
O=S(=O)(c1ccc(Cl)c(NC(=S)N/N=C/c2ccc(O)cc2)c1)N1CCOCC1	-	58.4	-	.	-
COc1cccc(/C=C2\SC(=S)N(CCCC(=O)NC3=NCCS3)C2=O)c1	-	-	-	.	-
Cc1ccc(C(=O)NC(=C(Cl)Cl)S(=O)(=O)c2ccc(C)cc2)cc1	-	54.5	-	.	-
CNC(=S)Nc1ccc([N+](=O)[O-])c(C)c1	-	67.9	-	-	-
CCn1cc(/C=C(\NC(=O)c2ccc(C)cc2)C(=O)NCCCN2CCOCC2)c2ccccc21	-	-	-	-	-
COc1ccc(C(=O)NC2CC2)cc1OC1CCN(Cc2cc(C)c(C)cc2C)CC1	-	88	-	-	-
C=CCNC(=O)c1cc(-c2ccncc2)nc2c(C)cc(C)cc12	84.2	-	-	-	-
Cc1nn2cc(-c3ncc(C(F)(F)F)cc3Cl)cnc2c1Br	56.0	50.7	-	-	-
O=c1c2ccccc2cnn1-c1ccc(Br)cc1	-	-	.	.	-
COc1cc2c(cc1OC)CN(c1ccc3ccccc3n1)CC2	-	-	-	-	-
CCn1cc(/C=C(\NC(=O)c2ccccc2F)C(=O)NCCCN2CCOCC2)c2ccccc21	-	68	-	.	-
CO[C@H]1CN(C)C(=O)c2ccc(NC(=O)Nc3ccc(Cl)c(Cl)c3)cc2OC[C@H](C)NC[C@H]1C	.	.	-	-	.
C[C@@H]1CN([C@@H](C)CO)C(=O)c2cc(NS(=O)(=O)c3cn(C)cn3)ccc2O[C@@H](C)CCCCO[C@H]1CN(C)C(=O)Cc1ccccc1	.	.	-	-	.
Cc1ccc(-c2ccc3c(c2)O[C@H](CN(C)Cc2ccncc2)[C@@H](C)CN([C@H](C)CO)S3(=O)=O)cc1	.	.	-	72	.
NC(=O)C1CCN(C(=O)/C=C/c2cccc(Br)c2)CC1	-	-	-	-	-
CC1CCN(C(=O)/C(=C\c2cccs2)NC(=O)c2ccccc2)CC1	-	-	-	-	53
CCC(=O)N1[C@@H]2c3ccc(C4=CCCCC4)c(=O)n3C[C@@H]2[C@@H](CO)[C@@H]1C(=O)NC1CCC1	.	.	-	-	.
COc1ccc(N2CCN(C(=O)c3ccc(CNS(=O)(=O)c4ccc(C)cc4)cc3)CC2)cc1	-	-	-	-	-
CN1/C(=C/C(=O)c2nc(S(C)(=O)=O)ncc2Cl)C(C)(C)c2ccccc21	70	84	.	.	60
CCNC(=O)C[C@@H]1CC[C@@H]2[C@@H](COc3ccc(NC(=O)Nc4ccccc4C)cc3C(=O)N2C)O1	.	.	-	-	.
COc1ccc(NC(=O)CC2C(=O)NCCN2C(=O)c2ccc(N(C)C)cc2)cc1 (stereo not drawn)	-	-	-	-	.
SMILES	TROY signal inh	TWEAK Fn14 block	LGR2 inh	EWS-Fli block	EBV LMP1 NFkB
COC(=O)C1=C(C)NC2=C(C(=O)c3ccccc32)C1c1cccc(OC)c1 (stereo not drawn)	-	-	.	-	-
O=C(c1cccc(F)c1)N1CCCCN2[C@@H](CO)[C@@H](c3ccc(-c4cncnc4)cc3)[C@@H]2C1	.	.	-	-	.
C[C@@H]1CN([C@@H](C)CO)S(=O)(=O)c2ccc(C#Cc3ccc(F)cc3)cc2O[C@@H]1CN(C)C(=O)CN(C)C	.	.	-	-	.
Cc1noc(C)c1S(=O)(=O)N(C)C[C@H]1OCCCC[C@@H](C)Oc2ccc(NC(=O)Nc3cccc4ccccc34)cc2C(=O)N([C@H](C)CO)C[C@@H]1C	.	.	-	-	.
CCOC(=O)c1c(-c2ccccc2Cl)csc1NC(=O)CSc1nc(C)cc(=O)[nH]1	59.4	-	-	-	-
c1ccc(CSc2ncnc3sccc23)cc1	-	-	-	-	-
O=c1cc(-c2ccc(O)cc2)oc2ccc3ccccc3c12	88	102	100	89	-
CC(C)CCNC(=O)CN(Cc1ccco1)C(=O)c1snc(C(N)=O)c1N	-	-	-	-	-
